From PubChem BioAssay (NCATS)
Results filed as inconclusive are left out. The source made the active and inactive calls. Calls come from the whole dose curve; as a rule, active = well fitted inhibition curve with a large enough effect; inconclusive = small, poorly fitted or top-dose-only effect; inactive = flat fitted curve, though single readings scatter. Where a SMILES comes first, the peptide text is derived from it. Bridges are numbered along the chain shown (N, C = ends). [ ]: non-standard residue; d: D form. hArg = N=C(N)NCCCC[C@H](N)C(=O)O; Mpa = O=C(O)CCS

How the values were obtained:
[1] = qHTS profiling for inhibitors of Plasmodium falciparum proliferation (AID 504749);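 note: 0% = DMSO vehicle and full inhibition = artemisinin control; nearly all actives have a fitted effect of over 60% in size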; settings: P. falciparum in erythrocytes, SYBR Green DNA, 72 h
Method in brief: (§1)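 SYBR Green fluorescence of parasite DNA, read after lysis and overnight dark incubation, measured growth over 72 h in erythrocyte culture at 0.3% parasitemia and 2.5% hematocrit. Data normalised to DMSO and 0.29 uM artemisinin, with plate-drift correction.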

3D7 = test: as above; settings: P. falciparum in erythrocytes, SYBR Green DNA, 72 h; series mostly up to 28.7 µM
Method in brief: as §1

7G8 = test: as above; settings: P. falciparum in erythrocytes, SYBR Green DNA, 72 h; series mostly up to 28.7 µM
Method in brief: as §1

AA1029 = test: as above; settings: P. falciparum in erythrocytes, SYBR Green DNA, 72 h; series mostly up to 28.7 µM
Method in brief: as §1

AS120 = test: as above; settings: P. falciparum in erythrocytes, SYBR Green DNA, 72 h; series mostly up to 28.7 µM
Method in brief: as §1

ATS189 = test: as above; settings: P. falciparum in erythrocytes, SYBR Green DNA, 72 h; series mostly up to 28.7 µM
Method in brief: as §1

ATS95 = test: as above; settings: P. falciparum in erythrocytes, SYBR Green DNA, 72 h; series mostly up to 28.7 µM
Method in brief: as §1

[2] = at 28.7 µM (top of the series), parasite line A
[3] = at 28.7 µM (top of the series), parasite line B
[4] = at 12.8 µM (top of the series), parasite line A
[5] = at 12.8 µM (top of the series), parasite line B

NC(=O)[C@@H]1CSSCCC(=O)N[C@@H](CCCCN=C(N)N)C(=O)NCC(=O)N[C@@H](CC(=O)O)C(=O)N[C@@H](Cc2c[nH]c3ccccc23)C(=O)N2CCC[C@H]2C(=O)N1 ([Mpa][hArg]GDWPC-NH2; disulfide 1-7)
inactive: activity, negative = inhibition [1, 2] -6.16% | activity, negative = inhibition [1, 3] 11.6% | Potency (3D7) | Potency (7G8) | Potency (AA1029) | Potency (AS120) | Potency (ATS189) | Potency (ATS95)

O=C(O)c1ccccc1OP(=O)(O)O
inactive: activity, negative = inhibition [1, 2] 4.92% | activity, negative = inhibition [1, 3] 6.75% | Potency (3D7) | Potency (7G8) | Potency (AA1029) | Potency (AS120) | Potency (ATS189) | Potency (ATS95)

COc1cc(O)cc(O)c1
inactive: activity, negative = inhibition [1, 2] 4.63% | activity, negative = inhibition [1, 3] -8.81% | Potency (3D7) | Potency (7G8) | Potency (AA1029) | Potency (AS120) | Potency (ATS189) | Potency (ATS95)

NC(=O)NS(=O)(=O)c1ccc(N)cc1
inactive: activity, negative = inhibition [1, 2] -1.96% | activity, negative = inhibition [1, 3] 15.9% | Potency (3D7) | Potency (7G8) | Potency (AA1029) | Potency (AS120) | Potency (ATS189) | Potency (ATS95)

C[C@@H](N)C(=O)O
inactive: activity, negative = inhibition [1, 2] 26.2% | activity, negative = inhibition [1, 3] 15.6% | Potency (3D7) | Potency (7G8) | Potency (AA1029) | Potency (AS120) | Potency (ATS189) | Potency (ATS95)

O=C(Cn1ccnc1[N+](=O)[O-])NCc1ccccc1
inactive: activity, negative = inhibition [1, 2] 12.6% | activity, negative = inhibition [1, 3] 10.2% | Potency (3D7) | Potency (7G8) | Potency (AA1029) | Potency (AS120) | Potency (ATS189) | Potency (ATS95)

O=C(NCCCN1CCOCC1)c1ccc(Cl)cc1
inactive: activity, negative = inhibition [1, 2] 6.41% | activity, negative = inhibition [1, 3] 5.99% | Potency (3D7) | Potency (7G8) | Potency (AA1029) | Potency (AS120) | Potency (ATS189) | Potency (ATS95)

CC(=O)NCc1c(I)c(NC(C)=O)c(I)c(C(=O)O)c1I
inactive: activity, negative = inhibition [1, 2] 10.9% | activity, negative = inhibition [1, 3] 6.96% | Potency (3D7) | Potency (7G8) | Potency (AA1029) | Potency (AS120) | Potency (ATS189) | Potency (ATS95)

CCCCCCCC(=O)OCC(O)CO (stereo not drawn)
inactive: activity, negative = inhibition [1, 2] 0.997% | activity, negative = inhibition [1, 3] -8.07% | Potency (3D7) | Potency (7G8) | Potency (AA1029) | Potency (AS120) | Potency (ATS189) | Potency (ATS95)

CCOC(N)=O
inactive: activity, negative = inhibition [1, 2] 8.86% | activity, negative = inhibition [1, 3] 9.69% | Potency (3D7) | Potency (7G8) | Potency (AA1029) | Potency (AS120) | Potency (ATS189) | Potency (ATS95)

C[N+](C)(C)CC[N+]1(C)Cc2c(Cl)c(Cl)c(Cl)c(Cl)c2C1
inactive: activity, negative = inhibition [1, 2] 5.09% | activity, negative = inhibition [1, 3] 9.42% | Potency (3D7) | Potency (7G8) | Potency (AA1029) | Potency (AS120) | Potency (ATS189) | Potency (ATS95)

O=C(O)CNC(=O)c1ccccc1I
inactive: activity, negative = inhibition [1, 2] 6.37% | activity, negative = inhibition [1, 3] 11.3% | Potency (3D7) | Potency (7G8) | Potency (AA1029) | Potency (AS120) | Potency (ATS189) | Potency (ATS95)

CC1CCN(CCCC(=O)c2ccc(F)cc2)CC1
inactive: activity, negative = inhibition [1, 2] 12.5% | activity, negative = inhibition [1, 3] 9.34% | Potency (3D7) | Potency (7G8) | Potency (AA1029) | Potency (AS120) | Potency (ATS189) | Potency (ATS95)

CC[N+](CC)(CC(=O)Nc1c(C)cccc1C)Cc1ccccc1
inactive: activity, negative = inhibition [1, 2] 15.1% | activity, negative = inhibition [1, 3] 8.11% | Potency (3D7) | Potency (7G8) | Potency (AA1029) | Potency (AS120) | Potency (ATS189) | Potency (ATS95)

COc1ccccc1Oc1c(NS(=O)(=O)c2ccc(C(C)(C)C)cc2)nc(-c2ncccn2)nc1OCCO
inactive: activity, negative = inhibition [1, 2] -4.92% | activity, negative = inhibition [1, 3] -14.6% | Potency (3D7) | Potency (7G8) | Potency (AA1029) | Potency (AS120) | Potency (ATS189) | Potency (ATS95)

Cc1c(N(C)C)c(=O)n(-c2ccccc2)n1C
inactive: activity, negative = inhibition [1, 2] 13.7% | activity, negative = inhibition [1, 3] 18.1% | Potency (3D7) | Potency (7G8) | Potency (AA1029) | Potency (AS120) | Potency (ATS189) | Potency (ATS95)

C[C@@H]1CCC[C@H](C)N1
inactive: activity, negative = inhibition [1, 4] 13.8% | activity, negative = inhibition [1, 5] -5.49% | Potency (3D7) | Potency (7G8) | Potency (AA1029) | Potency (AS120) | Potency (ATS189) | Potency (ATS95)

Cc1cc(NC(=O)C2=C(O)c3ccccc3S(=O)(=O)N2C)no1
inactive: activity, negative = inhibition [1, 2] 12.7% | activity, negative = inhibition [1, 3] -1.12% | Potency (3D7) | Potency (7G8) | Potency (AA1029) | Potency (AS120) | Potency (ATS189) | Potency (ATS95)

c1ccc2[nH]ccc2c1
inactive: activity, negative = inhibition [1, 2] 15.1% | activity, negative = inhibition [1, 3] 19.4% | Potency (3D7) | Potency (7G8) | Potency (AA1029) | Potency (AS120) | Potency (ATS189) | Potency (ATS95)

O=C(O)CCCc1ccccc1
inactive: activity, negative = inhibition [1, 2] 3.34% | activity, negative = inhibition [1, 3] -0.114% | Potency (3D7) | Potency (7G8) | Potency (AA1029) | Potency (AS120) | Potency (ATS189) | Potency (ATS95)

CCS(=O)(=O)CCn1c([N+](=O)[O-])cnc1C
inactive: activity, negative = inhibition [1, 4] -2.71% | activity, negative = inhibition [1, 5] -11.1%

CN/C(=C\[N+](=O)[O-])NCCSCc1csc(CN(C)C)n1
inactive: activity, negative = inhibition [1, 4] 4.23% | activity, negative = inhibition [1, 5] 7.76%

Nc1ccc(C(=O)Oc2ccccc2)c(O)c1
inactive: activity, negative = inhibition [1, 2] -10.9% | activity, negative = inhibition [1, 3] 5.45% | Potency (3D7) | Potency (7G8) | Potency (AA1029) | Potency (AS120) | Potency (ATS189) | Potency (ATS95)

CCCCOC(=O)c1ccc(N)cc1
inactive: activity, negative = inhibition [1, 2] 5.58% | activity, negative = inhibition [1, 3] 10.8% | Potency (3D7) | Potency (7G8) | Potency (AA1029) | Potency (AS120) | Potency (ATS189) | Potency (ATS95)

O=C(/C=C/c1ccccc1)OCc1ccccc1
inactive: activity, negative = inhibition [1, 2] 4.66% | activity, negative = inhibition [1, 3] -29.4% | Potency (3D7) | Potency (7G8) | Potency (AA1029) | Potency (AS120) | Potency (ATS189) | Potency (ATS95)
